In the library only some 1.3% were active in any assay of this set; here they are far more common.
PME-1 inh = blocks human protein phosphatase methylesterase 1 | inhibition, % at 5.9 µM | recombinant PME-1, FP-Rh probe fluorescence polarization | Q9Y570 | 0.53% of 320,000 active;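 active = inhibition above the campaign mean of all compounds plus 3 SD, cut at about 26% in these data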;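 note: competitive labeling of PME-1 active site by serine hydrolase directed probe; 0% = PME-1 with DMSO and 100% = wells lacking PME-1 enzyme; inhibitors block probe labeling so polarization falls and inhibition rises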
LYPLA1 counter = blocks human lysophospholipase 1, a PME1 counter-screen; inhibition, % at 5.9 µM; recombinant LYPLA1, FP-Rh probe fluorescence polarization; 0.16% of 320,000 active;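 active = inhibition above the mean of all tested compounds plus 3 SD, set per campaign, cut at about 14% in these data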;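 note: inhibitors block serine hydrolase probe labeling of LYPLA1 so polarization falls; 0% = enzyme with DMSO and 100% = wells lacking LYPLA1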
Target sequence (O75608 whole entry, looked up): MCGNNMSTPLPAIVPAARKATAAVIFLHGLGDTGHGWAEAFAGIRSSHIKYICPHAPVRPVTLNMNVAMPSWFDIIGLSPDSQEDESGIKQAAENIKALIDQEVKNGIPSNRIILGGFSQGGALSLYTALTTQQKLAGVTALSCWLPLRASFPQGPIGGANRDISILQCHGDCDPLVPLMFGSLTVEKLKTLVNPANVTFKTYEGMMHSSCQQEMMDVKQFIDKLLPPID
PREPL inh = human PREPL enzyme inhibition; Q4J6C6; recombinant PREPL, fluorescence polarization activity-based probe; inhibition, % at 5.96 µM; 0.68% of 320,000 active; AID 2751; in the data active = inhibition above about 43%;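 note: 0% = enzyme with DMSO and 100% = wells lacking enzyme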
Fam108B counter = counter-screen for RBBP9 inhibitors: inhibitors of mouse Fam108B; recombinant Fam108B, FP-Rh probe fluorescence polarization; inhibition, % at 9.51 µM; 0.33% of 300,000 active; AID 1947;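 active = inhibition above the screen mean inhibition plus 3 SD, computed separately per campaign, cut at about 18% in these data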;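 note: inhibitors lower polarization as less probe binds the enzyme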
LYPLA2 counter = blocks human lysophospholipase 2, a PME1 counter-screen. 0.38% of 320,000 active. recombinant LYPLA2, FP-Rh probe fluorescence polarization. O95372. inhibition, % at 5.9 µM;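 active = inhibition above the screen-wide mean plus 3 SD, limit set per campaign, cut at about 26% in these data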;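 note: 0% = LYPLA2 with DMSO and 100% = wells lacking LYPLA2 enzyme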
Target sequence (O95372 whole entry, looked up): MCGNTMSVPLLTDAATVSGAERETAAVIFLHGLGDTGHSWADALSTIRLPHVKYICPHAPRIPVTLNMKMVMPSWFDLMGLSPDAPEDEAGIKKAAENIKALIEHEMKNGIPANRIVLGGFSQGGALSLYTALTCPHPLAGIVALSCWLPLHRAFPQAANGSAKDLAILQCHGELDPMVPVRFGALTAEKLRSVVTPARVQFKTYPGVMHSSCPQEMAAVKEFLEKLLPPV
LYPLA2 conf = counter-screen for PME1 inhibitors: confirmation of human LYPLA2 inhibitors. inhibition, % at 5.9 µM. shares compounds with LYPLA2 counter. AID 2232. 72% of 1,100 active. recombinant LYPLA2, FP-Rh probe fluorescence polarization;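 active = mean inhibition across replicates above the hit cutoff set in the primary screen, cut at about 26% in these data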;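 note: blocked labeling of the enzyme by serine hydrolase FP-Rh probe lowers polarization; 0% = enzyme with DMSO and 100% = wells lacking LYPLA2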
LYPLA2 ABPP = inhibitors of human LYPLA2; shares compounds with LYPLA2 counter; rhLYPLA2 in mouse brain proteome, gel ABPP FP-Rh; inhibition, % at 20 µM; 30% of 150 active; AID 652029;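 active = inhibition of LYPLA2 enzyme probe labeling above about 50%, limit read from the data; inactive = inhibition below that limit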;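 note: loss of FP-Rh probe labeling of the LYPLA2 gel band measured as band density; 0% = DMSO only control band and 100% = blank gel background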
* marks the source's active call; other numbers are inactive results; / = no result shown.

SMILES | PME-1 inh | LYPLA1 counter | PREPL inh | Fam108B counter | LYPLA2 counter | LYPLA2 conf | others
CCOC(=O)c1ccc(NC(=O)c2ccc3c(c2)C(=O)N(Cc2cccnc2)C3=O)cc1 | -12 | 3 | 12 | 3 | 41* | 47*
Cc1cccc(NC(=O)CN2C(=O)S/C(=C\c3cc(C)n(C)c3C)C2=O)c1 | -1 | -6 | 13 | -5 | 57* | 77* | LYPLA2 ABPP=60*
O=C1CSC(=Nc2ccc(Cl)cc2)N1Cc1ccco1 | 4 | 8 | 2 | -6 | 26* | 28*
COc1ccc(N2CCN(C(=O)c3cc4c(s3)-c3ccccc3S(=O)(=O)C4)CC2)cc1 | 2 | 1 | 37 | 1 | 89* | 97* | LYPLA2 ABPP=100*
COc1ccc2cc(/C(C)=N/NC(=S)Nc3cc(S(=O)(=O)N4CCOCC4)ccc3N3CCOCC3)ccc2c1 | -6 | -6 | 7 | -6 | -7 | /
COc1ccccc1-c1nnc(C2CCN(S(=O)(=O)c3ccc([N+](=O)[O-])cc3)CC2)o1 | 2 | 2 | 18 | 2 | 75* | 72* | LYPLA2 ABPP=58*
CC(C)c1ccc2[nH]c(O)c(N=NC(=O)c3cccc(S(=O)(=O)Nc4ccccc4Cl)c3)c2c1 | 8 | -2 | 18 | 10 | -6 | /
COC(=O)CCC(=O)OC1(C)C(=O)C2=CN(Cc3ccco3)C(c3ccc(OC)cc3)=CC2=C(Br)C1=O (configuration not stated) | 0 | -9 | 8 | 6 | -8 | /
O=C1CC(N2CCC(c3nc4ccccc4o3)CC2)C(=O)N1c1ccc(Cl)c(C(F)(F)F)c1 (configuration not stated) | -4 | -1 | 17 | 2 | 27* | 33*
CCC(=O)NC(=S)Nc1ccc(NC(=O)c2ccccc2[N+](=O)[O-])cc1 | -1 | 0 | -2 | 7 | 14 | /
O=C1N(Cc2cccnc2)C[C@@H]2C[C@@H](c3cccc(Oc4ccccc4)c3)N3CCC[C@@]123 | 5 | 5 | 33 | -3 | 27* | 18
COc1cc(/C=N/NC(=O)C(NC(=O)c2ccccc2)c2n[nH]c(=O)c3ccccc23)ccc1OCC(N)=O (configuration not stated) | 6 | -2 | -3 | -1 | 78* | 74*
COc1ccc(N2CCN(Cc3nc(-c4ccccc4)no3)CC2)cc1 | -5 | 6 | 20 | 0 | 26* | 16
O=c1c(O)c(-c2ccccc2)oc2cc(O)cc(O)c12 | / | / | -10 | / | / | /
CCC(=O)c1ccc(N2CCN(C(=O)c3ccc(Br)cc3)CC2)c(F)c1 | 2 | 3 | 4 | -2 | 30* | 48*
CC(CC(=O)O)CC(=O)Nc1ccc(Br)cc1 (configuration not stated) | 0 | 2 | 10 | 0 | 3 | /
N#Cc1ccc(OCC(=O)N2CCN(c3ccc(C(F)(F)F)cn3)CC2)cc1 | 4 | 4 | -8 | / | 64* | 32*
O=Cc1ccc(OCCOc2ccc([N+](=O)[O-])cc2)cc1 | -1 | 5 | 10 | 0 | 37* | 23
Cc1nc(SCCC(=O)O)c2cc(-c3ccccc3)sc2n1 | -3 | 1 | -13 | -3 | 4 | /
Cc1cc(OCC(=O)Nc2ccc(CN3CCOCC3)cc2)c2c(C)c(C)c(=O)oc2c1 | -1 | -1 | -6 | -7 | 30* | 36*
Cc1ccc(NS(=O)(=O)c2cccc(C(=O)N3CCCCCCC3)c2)cc1 | 9 | 0 | 4 | 1 | 2 | /
COC(=O)Cc1ccc(NC(=O)c2ccc3c(c2)C(=O)N(Cc2cccnc2)C3=O)cc1 | 3 | 4 | 1 | 2 | 28* | 26*

Source: PubChem
